Over roughly 1,000 compounds, “thermal shift dTm” has its median near 0.19; the highest 2% begin near 1.7. Many of the other results were omitted from the sample, so the highest values are more common in it than they were. Active and inactive are the calls of the source.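 The calls were made as follows: active = mean rise in melting temperature of at least 1 degC over same-plate control wells; inactive = below that, where a call was filed.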

The assay deals with Sulfhydryl oxidase 1 (Homo sapiens) (UniProt O00391). Put plainly: ligand-induced melting shift of human QSOX1 – biophysical, protein thermal shift, single concentration, QSOX1 inhibitor project, confirmation (AID 1347422).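 Also: dTm is compound Tm minus mean Tm of DMSO-only wells on that plate.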 The following applies: recombinant hQSOX1 thermal shift, Sypro Orange, at 25 µM, stronger effect = higher value.
Sulfhydryl oxidase 1 (Homo sapiens), sequence (O00391 whole entry, looked up): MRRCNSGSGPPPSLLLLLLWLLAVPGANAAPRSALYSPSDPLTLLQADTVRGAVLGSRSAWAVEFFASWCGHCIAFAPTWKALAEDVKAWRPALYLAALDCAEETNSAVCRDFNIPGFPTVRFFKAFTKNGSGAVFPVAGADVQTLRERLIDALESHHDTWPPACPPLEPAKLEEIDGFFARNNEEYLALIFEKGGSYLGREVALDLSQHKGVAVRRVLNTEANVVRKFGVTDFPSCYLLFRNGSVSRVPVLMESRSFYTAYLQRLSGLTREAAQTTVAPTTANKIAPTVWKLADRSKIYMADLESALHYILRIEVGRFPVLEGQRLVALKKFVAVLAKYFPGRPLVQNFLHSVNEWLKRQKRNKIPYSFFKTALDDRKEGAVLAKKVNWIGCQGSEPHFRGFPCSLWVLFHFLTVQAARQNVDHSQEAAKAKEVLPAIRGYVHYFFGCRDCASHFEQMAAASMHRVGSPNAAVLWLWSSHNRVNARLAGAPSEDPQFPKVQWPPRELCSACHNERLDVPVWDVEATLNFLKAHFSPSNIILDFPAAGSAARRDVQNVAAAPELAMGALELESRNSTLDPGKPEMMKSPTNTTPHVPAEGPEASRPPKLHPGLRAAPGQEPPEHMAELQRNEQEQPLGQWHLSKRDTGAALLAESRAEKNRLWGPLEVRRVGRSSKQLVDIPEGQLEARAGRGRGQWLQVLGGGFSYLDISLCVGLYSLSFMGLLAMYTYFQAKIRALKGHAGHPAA
In the case of `c1ccc(COc2ccc(-c3noc(-c4ccccn4)n3)cc2)cc1`, the thermal shift dTm amounted to 0.01 °C.

Take `COC(=O)C1=C(C)N(c2ccc(Cl)cc2)C(=O)/C1=C\c1ccco1`: the thermal shift dTm was 0.01 °C.

Take `Cc1ccc(NC(=O)Nc2ccc(S(=O)(=O)Nc3ccccn3)cc2)cc1`: the thermal shift dTm was 2.37 °C (active).

On to `Cc1ccc2ccc(C(Nc3ccccn3)c3ccc(Cl)cc3)c(O)c2n1` (configuration not stated), for which the thermal shift dTm came to 0.57 °C.

For the compound `Cc1nc(NC(=O)c2ccc(Br)s2)sc1C`, the thermal shift dTm turned out to be 0.27 °C.

Turning to `CC(NS(=O)(=O)c1ccc(Cl)cc1)C1C2CC3CC(C2)CC1C3` (configuration not stated), the thermal shift dTm was found to be 0.05 °C.

Turning to `Cc1ccccc1COc1ccc(Br)cc1/C=C1/N=C(c2ccco2)OC1=O`, the thermal shift dTm amounted to 0.82 °C.

For `COc1cc(-c2cccc(-c3ccn[nH]3)c2)ccc1NC(C)=O`, the thermal shift dTm worked out at 0.14 °C.

Consider `CCCc1cc(=O)[nH]c(N2CCN(Cc3ccc4c(c3)OCO4)CC2)n1`, for which the thermal shift dTm amounted to 0.02 °C.

`COc1ccc2nc(NC(=O)c3ccc(C)o3)sc2c1`: the thermal shift dTm is 0.04 °C.

For `COc1ccc(CCC(=O)Nc2nc3ccc(S(C)(=O)=O)cc3s2)cc1`, the thermal shift dTm came out at 0.35 °C.

With `O=S(=O)(c1cccs1)N1CCC(CO)(Cc2ccc(Cl)cc2)CC1`, the thermal shift dTm stood at 0.18 °C.

Take `Cc1cc2ncn(CCCOc3ccc(Cl)cc3)c2cc1C`: the thermal shift dTm stood at 0.11 °C.

Turning to `Cc1ccc(O)c(-c2cc(-c3ccccc3)n[nH]2)c1`, the thermal shift dTm worked out at 0.01 °C.

Take `CC(=O)Nc1cccc(NC(=O)COc2ccc(F)cc2Cl)c1`: the thermal shift dTm is 0 °C (inactive).

On to `FC(F)(F)c1ccc(Cl)c(Nc2nnc(-c3ccncc3)s2)c1`, for which the thermal shift dTm came to 0.77 °C.

Regarding `Cc1ccc(-c2cc(-c3ccc(F)cc3)n[nH]2)c(O)c1`, the thermal shift dTm was 1.84 °C (active).

Turning to `CCC(c1ccc(OC)cc1)N(CC)C(=O)Nc1ccccc1` (configuration not stated), the thermal shift dTm stood at 0.14 °C.

As for `CCN(CC)c1ccc2cc(-c3nc4ccccc4o3)c(=O)oc2c1`, the thermal shift dTm came out at 0.15 °C.

Regarding `Cc1ccc(NC(=O)Nc2ccc(C)c(F)c2)c(C)c1`, the thermal shift dTm is 0.56 °C.

In the case of `O=C(NCCC1=CCCCC1)Nc1cccc(F)c1`, the thermal shift dTm turned out to be 0.19 °C.

Take `COc1cc(/C=N/O)cc(Br)c1OCc1ccccc1F`: the thermal shift dTm was found to be 0.16 °C.

In the case of `Cc1nonc1CC(=O)N1CCc2ccc(NC(=O)Cc3ccccc3F)cc2C1`, the thermal shift dTm turned out to be 0.29 °C.

With `O=C(CCc1ccccc1)Nc1cccc(-c2nc3ccccc3s2)c1`, the thermal shift dTm was 0.59 °C.

Consider `O=C(/C=C/c1ccc(Cl)cc1)Nc1cccnc1`, for which the thermal shift dTm was 2.02 °C (active).

Take `CCc1cc(-c2n[nH]c(C)c2Oc2ccc(F)cc2)c(O)cc1OC`: the thermal shift dTm stood at 0.02 °C.

With `O=C(Nc1cccc(OCc2ccccc2)c1)c1ccco1`, the thermal shift dTm is 0.23 °C.

Take `Cc1ccc(C(=O)Nc2nc(-c3ccccc3)c(C)s2)s1`: the thermal shift dTm came out at 0.01 °C.

With `OCc1ccc(OCc2ccc(F)cc2)c(Br)c1`, the thermal shift dTm came out at 0.58 °C.

As for `Cc1ccccc1NC(=S)NCCC(c1ccccc1)c1ccccc1`, the thermal shift dTm was found to be 0.02 °C.

As for `COc1ccc(/C=C/C(=O)Nc2cccc(C(C)=O)c2)cc1`, the thermal shift dTm was 1.18 °C (active).

On to `O=C(Nc1ccc(Cl)cc1)Nc1cccc(C(=O)NCc2ccco2)c1`, for which the thermal shift dTm was 3.11 °C (active).

As to `O=C(Nc1cccc(OCC2CCCO2)c1)c1cccs1` (configuration not stated), the thermal shift dTm amounted to 0.09 °C.

For `COc1ccc(Cl)cc1NC(=S)Nc1c(C)nn(Cc2c(F)cccc2Cl)c1C`, the thermal shift dTm is 0.81 °C.

For `O=C(NC(=S)Nc1cccc(Cl)c1N1CCOCC1)c1cccs1`, the thermal shift dTm is -0.04 °C (inactive).

As to `O=C(/C=C/c1ccc(F)cc1)Nc1ccncc1`, the thermal shift dTm was determined as 0.57 °C.

For `Cc1nnc(NC(=O)c2ccc(NC(=O)c3ccco3)cc2)s1`, the thermal shift dTm came to 0.7 °C.

Consider `COc1ccc(-c2c(-c3ccc(OC)c(C)c3O)n[nH]c2C(F)(F)F)cc1`, for which the thermal shift dTm was 0.76 °C.

For `CC(=O)Nc1cccc(NC(=O)c2cccc(NC(=O)c3ccco3)c2)c1`, the thermal shift dTm stood at 0.37 °C.

With `CCCc1cc(C(=O)Nc2ccc3[nH]ncc3c2)cs1`, the thermal shift dTm was 2.61 °C (active).

Take `CCc1c(C(=O)Nc2ccc3[nH]ncc3c2)csc1C`: the thermal shift dTm was determined as 0.29 °C.

As to `CCN(C(=O)Nc1ccc(Cl)cc1)c1nnc(-c2ccccc2)s1`, the thermal shift dTm came to 0.16 °C.

`O=C(CN(c1ccccc1F)S(=O)(=O)c1ccccc1)Nc1ccc(F)cc1F`: the thermal shift dTm is -0.03 °C (inactive).

As to `O=C(C#Cc1ccccc1)Nc1ccc2c(c1)OCCO2`, the thermal shift dTm was 0.24 °C.

In the case of `C=C(C)COc1ccc(NC(=O)c2cccnc2)cc1`, the thermal shift dTm was found to be 0.13 °C.

On to `CC1CCc2c(sc3ncn(CC(=O)Nc4ccccc4F)c(=O)c23)C1` (configuration not stated), for which the thermal shift dTm was 0.26 °C.

As for `Cc1ccc(NC(=O)NCc2nc(-c3ccccc3Cl)no2)cc1`, the thermal shift dTm was found to be 0.2 °C.

On to `Nc1cccc(/C=C/C(=O)c2ccccc2)c1`, for which the thermal shift dTm came out at 0.57 °C.

For the compound `COc1ccc(NC(=O)Nc2cccnc2)cc1`, the thermal shift dTm came out at 0.28 °C.

Consider `C/C=C/c1c(F)c(F)c(Oc2cccc(NC(C)=O)c2)c(F)c1F`, for which the thermal shift dTm amounted to 0.63 °C.

Consider `Cc1ccc(-n2[nH]c(CSc3nnnn3-c3ccccc3)cc2=O)cc1`, for which the thermal shift dTm was found to be 0.43 °C.

Turning to `N#Cc1nc(/C=C/c2cccs2)oc1NCCc1ccccc1`, the thermal shift dTm is -37.7 °C (inactive).

Regarding `CCc1ccc(NC(=O)COc2ccccc2F)cc1`, the thermal shift dTm was found to be 0.24 °C.

For `Cc1cc(OCCn2cc(C(=S)N3CCOCC3)c3ccccc32)ccc1Cl`, the thermal shift dTm amounted to 0.02 °C.

Consider `C=CCN1C(=O)C(c2c(C)[nH]c3ccccc23)(c2c(C)[nH]c3ccccc23)c2ccccc21`, for which the thermal shift dTm is 1.05 °C (active).

As to `CC1Oc2ccc(-c3csc(NC(=O)COc4ccc(Cl)cc4)n3)cc2NC1=O` (configuration not stated), the thermal shift dTm was -0.1 °C (inactive).

As to `O=C(Nc1cccc(NC(=O)c2ccco2)c1)c1cccc(F)c1`, the thermal shift dTm was 1.39 °C (active).

On to `Cc1ccc(CN2CCC(C(=O)Nc3cccc(-c4ccn[nH]4)c3)CC2)o1`, for which the thermal shift dTm came to 0.19 °C.

Consider `COc1ccc(NC(=O)Nc2cccc(Cn3cc(Cl)cn3)c2)cc1`, for which the thermal shift dTm was 2.14 °C (active).

For the compound `CCc1ccc(NC(=O)Nc2ccc(Br)cn2)cc1`, the thermal shift dTm worked out at 0.09 °C.

For the compound `CC(=O)Nc1ccc(C(=O)CSc2ccc3ccccc3n2)cc1`, the thermal shift dTm is 1.22 °C (active).

As to `CC(=O)Oc1ccc(-c2csc(Nc3ccccc3F)n2)cc1`, the thermal shift dTm turned out to be 0.35 °C.

As to `CCOc1ccc(NC(=O)Nc2cc(F)ccc2C)cc1`, the thermal shift dTm was 2.14 °C (active).

Regarding `Cc1cc(C(=O)OCC(=O)Nc2ccc(Cl)cc2)c2ccccc2n1`, the thermal shift dTm was -0.03 °C (inactive).

`O=C(NCCO)Nc1ccc(Cl)c(Cl)c1`: the thermal shift dTm is 0 °C (inactive).

Turning to `COc1ccc(C(=O)Nc2nc(-c3cc(OC)ccc3OC)c(C)s2)cc1`, the thermal shift dTm is 2.73 °C (active).

As to `COc1cc(CO)cc(Cl)c1OCc1cccc2ccccc12`, the thermal shift dTm is 0.21 °C.

For `O=C(/C=C/c1ccco1)NCc1cccc(CNC(=O)/C=C/c2ccco2)c1`, the thermal shift dTm is 1.04 °C (active).

As to `Cc1ccc(-c2n[nH]c(-c3ccncc3)n2)cc1`, the thermal shift dTm came out at 0 °C.

`O=C(Nc1cccc(-c2noc(CCc3ccccc3)n2)c1)c1cccs1`: the thermal shift dTm was found to be 0.1 °C.

In the case of `COc1ccc(C(=O)Oc2ccccc2Cl)cc1Br`, the thermal shift dTm stood at 0.06 °C.

Turning to `CCCC(=O)Nc1cccc(NC(=O)/C=C/c2ccc(Cl)cc2)c1`, the thermal shift dTm was -31.6 °C (inactive).

With `CC(=O)Oc1ccc2cc(-c3ccc(Cl)cc3)c(=O)oc2c1`, the thermal shift dTm turned out to be 0.11 °C.

For the compound `CCc1nc2sc(C(=O)c3ccccc3)c(N)c2c2c1CCCC2`, the thermal shift dTm amounted to 0.11 °C.

With `CCCN(CC1CC1)C(=O)c1cc(COc2ccc(OC)cc2Cl)on1`, the thermal shift dTm stood at 0.09 °C.

On to `CC(=O)c1sc(Nc2ccc(Oc3ccccc3)cc2)nc1C`, for which the thermal shift dTm worked out at 0.15 °C.

In the case of `O=c1nc2n(c3cc(Cl)ccc13)CC(O)=C2c1ccccc1`, the thermal shift dTm is 1.08 °C (active).

Regarding `CCN(CC)C(=O)c1cccc(NC(=O)Nc2ccc(Cl)cc2)c1`, the thermal shift dTm worked out at 0.23 °C.

Regarding `Cc1ccc(NC(=O)Nc2ccc(Br)cc2)nc1`, the thermal shift dTm worked out at 0.28 °C.

Turning to `c1cc(NCc2ccc3c(c2)OCO3)cc(-c2nc3ccccc3[nH]2)c1`, the thermal shift dTm is 2.39 °C (active).

In the case of `N/C(=N\c1nc(-c2cccs2)cc(C(F)(F)F)n1)Nc1ccc2c(c1)OCCO2`, the thermal shift dTm came out at 0.35 °C.

For `CCOc1ccc(NC(=O)Nc2cc(C)ccc2OC)cc1`, the thermal shift dTm was found to be 0.34 °C.

Source of the values: PubChem BioAssay AID1347422 (Sanford-Burnham Center for Chemical Genomics, 2020).
